Most compounds without a hit are left out; they make up all but 2.9% or so of the library.
Peg3 prom inh-1: Peg3 promoter activity inhibition; HeLa PEG-Prom luciferase reporter, luminescence, overnight; inhibition, % at 20 µM; 360,000 compounds, 1.7% hits;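 active means inhibition of at least 50% at 20 µM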
CF NFkB inh: blocks PAF-induced NF-kB reporter in cystic fibrosis cells | 360,000 compounds, 0.86% hits | inhibition, % at 5 µM | KKLEB NF-kB-GFP reporter, GFP fluorescence overnight;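 active means at least 50% inhibition at 5 µM, scaled per plate between neutral and stimulator controls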;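 further: PAF is a Pseudomonas aeruginosa culture filtrate used as stimulus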
Shn3 3UTR inh: reduces Shn3 3'UTR luciferase signal in osteoblasts; Clone20 osteoblast Shn3 3'UTR firefly luciferase, 24 h; inhibition, % at 12.5 µM; 360,000 compounds, 0.52% hits; AID 588674;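 active means mean inhibition of at least 75% with every replicate also reaching 75%; inconclusive means mean inhibition at least 75% but some replicate below; inactive means mean inhibition below 75%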
EBV LMP1 NFkB: Epstein-Barr LMP1 NF-kappaB reporter inhibition. LMP1-induced NF-kappaB luciferase reporter cells, luminescence. inhibition, % at 12.5 µM. 350,000 compounds, 0.69% hits. AID 504558; in the data active means inhibition above about 41%; inconclusive means no clear call, values can overlap the other calls
HIF-2a inh: blocks HIF-2a reporter activity | 786-0 RCC cells HIF-2a reporter, luciferase luminescence, overnight | inhibition, % at 18.8 µM | 360,000 compounds, 0.72% hits;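 active means inhibition of the luminescence signal of 40% or more relative to plate controls, in a single-dose primary screen at 18.75 µM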
KKLEB tox: reduces viability of KKLEB cystic fibrosis airway cells; KKLEB CF airway cells viability, ATPlite luminescence, overnight; active compounds read low; cells stimulated with P. aeruginosa culture filtrate; activity change (cytotoxicity), % at 5 µM; 360,000 compounds, 0.36% hits; AID 602141;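 active means corrected activity change at or below -50% at 5 µM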
Peg3 prom inh-2: Peg3 promoter inhibition confirmation. HeLa PEG-Prom luciferase reporter, luminescence, overnight. AID 602417. shares compounds with Peg3 prom inh-1. 1,300 compounds, 84% hits. inhibition, % at 20 µM;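 active means at 20 µM dose, 40% or more inhibition averaged across four replicates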
CF NFkB conf: CF NF-kB inhibition confirmation, single concentration | shares compounds with CF NFkB inh | KKLEB CF airway cells, PAF-induced NF-kB-GFP fluorescence, overnight | inhibition, % at 5 µM | 1,300 compounds, 64% hits; in the data active means inhibition above about 40%;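 further: stimulus PAF is a Pseudomonas aeruginosa filtrate and not platelet activating factor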
Mdm2 MdmX conf: confirmation of inhibitors of human Mdm2/MdmX interaction, set 2. SaOS-2 split-luciferase Mdm2/MdmX complementation, luminescence. inhibition, % at 8 µM. shares compounds with HIF-2a inh. 740 compounds, 99% hits;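 active means mean inhibition of the luminescence signal across two replicates at or above 26 percent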
Target sequence (O15151 whole entry, looked up): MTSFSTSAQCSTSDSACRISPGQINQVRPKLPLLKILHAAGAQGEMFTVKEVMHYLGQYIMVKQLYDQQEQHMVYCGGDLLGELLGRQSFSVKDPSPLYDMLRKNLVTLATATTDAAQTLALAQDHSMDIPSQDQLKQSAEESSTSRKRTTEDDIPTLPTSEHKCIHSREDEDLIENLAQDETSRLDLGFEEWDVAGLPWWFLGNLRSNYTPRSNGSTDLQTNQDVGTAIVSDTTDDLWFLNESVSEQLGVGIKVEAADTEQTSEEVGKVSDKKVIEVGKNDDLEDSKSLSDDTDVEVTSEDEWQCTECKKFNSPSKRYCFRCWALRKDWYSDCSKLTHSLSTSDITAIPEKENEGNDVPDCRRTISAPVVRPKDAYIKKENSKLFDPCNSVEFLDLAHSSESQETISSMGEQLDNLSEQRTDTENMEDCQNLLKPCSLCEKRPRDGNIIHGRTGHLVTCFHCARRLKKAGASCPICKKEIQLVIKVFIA
Target sequence (Q00987 whole entry, looked up): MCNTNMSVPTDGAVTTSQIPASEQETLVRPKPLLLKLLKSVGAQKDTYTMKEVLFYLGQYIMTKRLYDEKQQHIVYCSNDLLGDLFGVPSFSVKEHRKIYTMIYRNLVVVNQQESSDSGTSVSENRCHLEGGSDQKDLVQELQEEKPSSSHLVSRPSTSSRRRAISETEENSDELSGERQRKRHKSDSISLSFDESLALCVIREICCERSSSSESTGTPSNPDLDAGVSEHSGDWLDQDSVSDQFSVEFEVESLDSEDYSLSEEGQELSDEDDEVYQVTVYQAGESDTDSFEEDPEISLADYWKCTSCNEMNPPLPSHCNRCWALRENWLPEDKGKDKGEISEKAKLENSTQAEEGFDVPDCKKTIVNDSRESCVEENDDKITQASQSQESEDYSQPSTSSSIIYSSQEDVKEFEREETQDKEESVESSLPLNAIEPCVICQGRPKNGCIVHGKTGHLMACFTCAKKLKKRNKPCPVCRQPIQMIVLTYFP
HIF-2a inh conf: confirmation of HIF-2a inhibitors. shares compounds with HIF-2a inh. inhibition, % at 18.8 µM. 1,800 compounds, 56% hits. 786-0 RCC cells, HIF-2a luciferase reporter luminescence, overnight;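 active means mean inhibition across four replicates of at least 40 percent at the single tested concentration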
HIF-1a cs: HIF-1a inhibition counter-screen for HIF-2a hits | shares compounds with HIF-2a inh | MiaPaCa-2 HIF-1a luciferase reporter, desferoxamine, overnight | inhibition, % at 18.8 µM | 1,800 compounds, 72% hits;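 active means mean inhibition of the reporter signal across four replicates at the single tested dose of 50% or more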
Large screens that a line does not name were inactive (follow-up assays come after a bar, where shown).

O=c1c2ccccc2cnn1-c1nc2ccccc2[nH]1	Peg3 prom inh-1 107, Shn3 3UTR inh 88, EBV LMP1 NFkB 85, HIF-2a inh 92, KKLEB tox -51 | Peg3 prom inh-2 95 | HIF-2a inh conf 94 | HIF-1a cs 99
Nc1nccc(SCc2ccc(Cl)cc2Cl)n1	CF NFkB inh 56.7 | CF NFkB conf 55.5
COc1ccc(OC)c(-c2nnc3n2N=C(c2ccc(OC)c(OCC4CC4)c2)CS3)c1	CF NFkB inh 60.4 | CF NFkB conf 84.2
CC1=C(C(=O)N(C)C)CC(CC(=O)NCCN2CCOCC2)C(=O)N1Cc1ccc(F)cc1 (stereo unspecified)	none
Cc1ccc2c(C)nc(Nc3nc(CSc4nnc(C)s4)cc(=O)[nH]3)nc2c1	none
COC(=O)c1cn(NC(=O)c2cc([N+](=O)[O-])ccc2F)c(=O)c2ccccc12	Peg3 prom inh-1 58, Shn3 3UTR inh 94, EBV LMP1 NFkB 86 | Peg3 prom inh-2 66 | Mdm2 MdmX conf 95
Cc1ccc(S(=O)(=O)c2cc3c(=O)n4ccccc4nc3n(C3CCCCC3)c2=N)cc1	none
O=C(CN1C(=O)c2ccccc2S1(=O)=O)c1ccc2c(c1)OCCO2	Peg3 prom inh-1 108, EBV LMP1 NFkB 81, HIF-2a inh 90 (no result: Shn3 3UTR inh) | Peg3 prom inh-2 96 | Mdm2 MdmX conf 100 | HIF-2a inh conf 98 | HIF-1a cs 104
Cc1ccc2nc(NC(=O)CSCC(=O)OCC(=O)c3ccc(Br)cc3)sc2c1	Peg3 prom inh-1 52, HIF-2a inh 57 | Peg3 prom inh-2 65 | HIF-2a inh conf 51 | HIF-1a cs 86
C(=N\Nc1ccc2ccccc2n1)/c1ccc2c(c1)OCCO2	Peg3 prom inh-1 79, EBV LMP1 NFkB 61, HIF-2a inh 71 | Peg3 prom inh-2 77 | HIF-2a inh conf 91 | HIF-1a cs 100
CC(CNc1ccc(Cl)cc1)(CNc1ccc(Cl)cc1)[N+](=O)[O-]	none
COc1cc2cncc(Cc3ccc(Cl)cc3)c2cc1OC	CF NFkB inh 72 | CF NFkB conf 87
COc1ccccc1N(C(=O)CCl)c1cn(C(C)=O)c2ccccc12	Peg3 prom inh-1 66.7, CF NFkB inh 88.7, HIF-2a inh 47.7, KKLEB tox -102.4 | Peg3 prom inh-2 71.8 | Mdm2 MdmX conf 103.2 | HIF-2a inh conf 44.2 | HIF-1a cs inactive
CCOC(=O)N1CCN(C(=O)C(C)N(c2ccc(Oc3ccccc3)cc2)S(C)(=O)=O)CC1 (stereo unspecified)	none
COCCn1c(C)cc(C2=NNC(=NC3CC3)SC2)c1C	Peg3 prom inh-1 104, Shn3 3UTR inh 91, EBV LMP1 NFkB 84, HIF-2a inh 93 | Peg3 prom inh-2 95 | Mdm2 MdmX conf 101 | HIF-2a inh conf 99 | HIF-1a cs 105
C[C@]12C=CC(=O)C=C1CCC1C3CC[C@](O)(C(=O)CO)[C@@]3(C)CC3OC312 (stereo partly specified)	none
CCCS(=O)(=O)c1cnc(C2COc3ccccc3O2)nc1N (stereo unspecified)	Peg3 prom inh-1 88, EBV LMP1 NFkB 71, HIF-2a inh 81 | Peg3 prom inh-2 77 | HIF-2a inh conf 89 | HIF-1a cs 90
CCN(CC(=O)NC1CCS(=O)(=O)C1)S(=O)(=O)c1c(C)c(C)cc(C)c1C (stereo unspecified)	none
COc1ccc(C(=O)Nc2ccc(OCC(=O)N3CCOCC3)cc2)c(OC)c1OC	none
CN1OC[C@@H]2CN[C@H](c3ccc(-c4cc5ccccc5o4)cc3)C[C@@H]21	Peg3 prom inh-1 89, EBV LMP1 NFkB 80, HIF-2a inh 90 | Peg3 prom inh-2 90 | HIF-2a inh conf 96 | HIF-1a cs 98
O=C(O)c1ccc(N/N=C/c2ccc(OC(=O)c3cccc(Cl)c3)cc2)cc1	Peg3 prom inh-1 68.7, EBV LMP1 NFkB 60.6, HIF-2a inh 71.9 | Peg3 prom inh-2 64.0 | HIF-2a inh conf 83.2 | HIF-1a cs 83.4
Nc1ccn([C@@H]2O[C@H](CNS(=O)(=O)c3cc4ccccc4s3)[C@@H](O)[C@H]2O)c(=O)n1	none
CCN1CCN(c2ccc(S(=O)(=O)N3CCCCC3)cc2NC(=O)Cc2ccccc2)CC1	CF NFkB inh 57 | CF NFkB conf inactive
COc1ccc(C2Nc3ccccc3C(=O)N2O)cc1CN1CCOCC1 (stereo unspecified)	none
CC1CN(C(C)C)C(=S)NC1=O (stereo unspecified)	none
Cc1ccc(C(=O)N2CCN(C/C=C/c3ccccc3)CC2)cc1S(=O)(=O)N1CCOCC1	none
C=C1C(=O)CC2=C1[C@](Cc1ccc(F)cc1)(C(=O)OC)N(C(=O)c1ccccc1)C2	none (no result: Peg3 prom inh-1, CF NFkB inh, Shn3 3UTR inh, EBV LMP1 NFkB, KKLEB tox)
CC(C)(C)c1ccc(C(=O)c2c[nH]c(C(=O)NCc3cccnc3)c2)cc1	none
O=c1cnnc(N/N=C/c2ccccn2)[nH]1	Peg3 prom inh-1 62, Shn3 3UTR inh 96, EBV LMP1 NFkB 76 | Peg3 prom inh-2 73 | Mdm2 MdmX conf 87
C/C(=N\NC(=O)c1nnn(-c2nonc2N)c1-c1ccccc1)c1ccccc1O	Peg3 prom inh-1 73 | Peg3 prom inh-2 67 | Mdm2 MdmX conf 84
CC(=O)N1c2ccc(S(=O)(=O)N3CCC(C(=O)N4CCC(C)CC4)CC3)cc2CC1C (stereo unspecified)	none
N#Cc1ccc(OCC(=O)N2CCN(S(=O)(=O)c3cccc(Cl)c3)CC2)cc1	none
O=C(CN1C(=O)c2ccccc2S1(=O)=O)c1ccc2c(c1)OCCCO2	Peg3 prom inh-1 99, Shn3 3UTR inh 94, EBV LMP1 NFkB 86, HIF-2a inh 93 | Peg3 prom inh-2 95 | Mdm2 MdmX conf 96 | HIF-2a inh conf 99 | HIF-1a cs 104
O=c1onc(-c2cccnc2)n1-c1ccccc1F	none
Cc1ccc(C(=O)COc2cc(O)c3c(=O)cc(-c4ccccc4)oc3c2)cc1	CF NFkB inh 69 | CF NFkB conf 43
CC(NC(=O)CN1CCOCC1)c1ccccc1 (stereo unspecified)	none

Screening results: PubChem BioAssay, several laboratories
